Source: PubChem
Many of the other results were omitted from the sample, so hits are more common in it than they were.
VACV E9 pol inh = blocks vaccinia virus processive DNA synthesis; normalized absorbance, % (no concentration beside the values); in vitro processive DNA synthesis, absorbance read-out; active compounds read low; 0.94% of 46,000 active; in the data active = normalized absorbance mostly below about 85%, no sharp cut-off; inactive = mostly above about 86%
* = called active by the depositor; ! = a repeat was not active.

SMILES	VACV E9 pol inh
Cc1ccc(C(=O)c2c(N)sc3c2CCC3)cc1	97.6
Cc1ccc2c(c1)NC(CN=C(N)N)CC2 (stereo unspecified)	99.0
Cc1ccc(/C=C2\CC/C(=C\c3ccc(C)o3)C2=O)o1	86.6
OC(CN(Cc1ccccc1)Cc1ccccc1)Cn1c2ccccc2c2ccccc21 (stereo unspecified)	100.6
CCC(=O)Nc1sc2c(c1C(N)=O)CCCCC2	99.5
O=C(NCCN1CCCC1)C1=Cc2sc3c(c2CS1)CCCC3	73.6*
CC1=C(/C=C/C(C)=C/C=C/C(C)=C/C(=O)Nc2ccc(O)cc2)C(C)(C)CCC1	96.8
CN1/C(=C/C=C/c2oc3ccccc3[n+]2C)Oc2ccccc21	89.0*
O=C(NC1CCCCC1)c1cc2c(=O)[nH]c3ccccc3c2s1	99.8
Cc1ccc(CNC(=O)c2oc3ccccc3c2-n2cccc2)cc1	108.3
Cc1ccc(Sc2cn[nH]c2C)cc1	72.9*
CCN1/C(=C\C=C\C(=O)c2ccccc2OC)Sc2ccccc21	110.6
CC(=O)Nc1c(C(=O)O)oc2ccc(Br)cc12	99.5
CCc1nc2ccccc2c(N)c1C	86.6
CCSC1=C(C#N)C(=O)NC(c2ccc(OC)cc2)S1 (stereo unspecified)	101.3
O=C(Nc1ccccc1)Nc1ccccc1C(=O)NC1CCSC1 (stereo unspecified)	95.9
CC(=O)CCC1C2=NC(=C\C3=NC(=C(/C)C4=NC(C)(C5[N-]/C(=C\2C)C(C)(CCC(=O)NCC(C)OP(=O)(O)O[C@@H]2[C@@H](CO)OC(n6cnc7cc(C)c(C)cc76)[C@@H]2O)C5CC(N)=O)C(C)(CC(N)=O)C4CCC(N)=O)/C(C)(CC(N)=O)C3CCC(N)=O)/C1(C)C.[CH2-][C@H]1OC(n2cnc3c(N)ncnc32)[C@H](O)[C@@H]1O.[Co+2] (stereo partly specified)	100.3
COC(=O)c1ccc2nc(NC(=O)C(C)C)sc2c1	100.7
CCc1nnc(NC(=O)c2noc3c2COc2ccc(C)cc2-3)s1	98.2
O=C(Nc1nc(=S)ss1)c1ccccc1Cl	68.8*
BrCc1ccc(-c2noc(-c3ccncc3)n2)cc1	21.0*
COc1ccc(OCC2c3cc(OC)c(OC)cc3CCN2C(=O)C(C)C)cc1 (stereo unspecified)	96.3
C[n+]1c(/C=C/Nc2ccccc2)sc2ccccc21	74.7*
CCOc1ccc(Br)cc1S(=O)(=O)n1cnc2ccccc21	90.5
C=CCOc1ccccc1CNc1ncn[nH]1	84.1
SMILES	VACV E9 pol inh
CCSc1nc(-c2ccc(Cl)cc2)c(C#N)c(=O)n1CC	100.9
O=C1c2ccc(O)c(O)c2C(=O)c2c(O)ccc(O)c21	78.2
O=C(Nc1ccccc1-c1nc2ccccc2[nH]1)C1=COCCO1	91.8
COc1ccc2nc(C)c3c(c2c1)OC(C)C3 (stereo unspecified)	98.8
NC(CSCc1oc(-c2ccccc2)cc1C(=O)O)C(=O)O (stereo unspecified)	77.4*
CCOc1cccc(CN(C(C)=O)c2ccc3[nH]c(=O)[nH]c3c2)c1OCc1ccccc1	102.4
CCc1nnc(SCc2ccccc2)c2cc3occc3n12	90.6
O=C(O)CNC(=S)N(Cc1cccs1)C1CCCCC1	100.6
Cc1onc(C(=O)N(C)C)c1-c1ccnc(=S)[nH]1	87.7*
CCOC(=O)COc1c(Br)cc(Br)c2cccnc12	99.9
CC(Nc1cc(C)ccn1)=C(C#N)C#N	62.8*
O=C1NC(c2cccc(F)c2)=N/C1=C\C=C\c1ccccc1	101.9
N#Cc1ccc(COC(=O)CCC2CCCC2)cc1	103.3
COC(=O)c1ccc(-n2c(C)ccc2C)cc1	98.2
O=C(/C=C/c1ccccc1)Nc1cc2c(ccc3ccccc32)oc1=O	99.7
CCCc1nc2ccccc2n1CC(=O)N1CCc2ccccc2C1	106.9
CN1C(=O)CC(c2ccccc2)Sc2ccccc21 (stereo unspecified)	99.8
CCOC(=O)c1ccc(N=Cc2ccc3ccccc3c2)cc1	100.4
CN(C)Cc1cc2ccccc2[nH]1	100.1
CCC(=O)n1cnc2ccccc21	100.7
CC(Oc1ccccc1)C(=O)NCc1ccco1 (stereo unspecified)	85.3
Cc1cc2ccccc2nc1-c1ccccc1	96.2
Cn1c(-c2ccc3ccccc3n2)[n+](C)c2ccccc21	99.6
CC1NC(=O)C(C#N)=C(SCc2ccccc2)S1 (stereo unspecified)	62.9*
Cc1cc2c(NC(=O)COCC(=O)O)cccc2nn1	89.9
SMILES	VACV E9 pol inh
Cc1cc(C)cc(CC(C)CC(=O)Nc2ccccc2I)c1 (stereo unspecified)	98.6
CCOc1cccc2sc(NC(=O)CC)nc12	87.3*
CCSC1=C(C#N)C(=O)NC(CO)S1 (stereo unspecified)	95.7
N#CCCN(CC1CCCO1)C(=S)Nc1ccc(F)cc1 (stereo unspecified)	104.2
O=C(O)c1cccc(-c2ccc(/C=C3/SC(=O)N(c4ccccc4)C3=O)o2)c1	95.4
CC(=O)N(C(C)=O)c1nccc(-c2c(-c3ccccc3)noc2C)n1	96.9
CN(C)C=NC(=O)c1ccc(-c2cccs2)s1	80.2*
Cc1cccc2nc(CSCc3ccco3)cn12	79.8
Cc1ccc(C(=O)NCCN2CCCC2)cc1	99.9
Oc1c(Cl)cc(Cl)cc1/C=N/c1ccnn1-c1ccccc1	90.1
CC(=O)n1c2ccccc2c2nc(N)sc21	64.2*
COc1ccccc1N1CCN(CCCNC(=O)c2nnc(Cc3ccccc3Cl)o2)CC1	84.0
COc1ccc(-c2n[nH]c(C(F)(F)F)c2-c2cnn(-c3ccccc3)c2)c(O)c1C	93.9
CCOC(=O)c1cc(S(=O)(=O)NCC2CCCO2)cn1C (stereo unspecified)	96.9
CCOC(=O)c1ccc(CNC(=O)c2ccc(S(=O)(=O)c3ccccc3)cc2)o1	96.5
CN1CCN(Cc2c3ccccc3cc3ccccc23)CC1	87.9
CCc1nc2c(cnn2-c2ccc(F)cc2)c(=O)n1-c1ccc(OC)c(Cl)c1	101.8
Cc1cc(C)n(-c2nc3cc(Cl)ccc3nc2NCCN2CCOCC2)n1	103.1
CCCCN1CCc2c1nc1ccc(Br)cc1c2N	87.0*
CCn1cc(CCCC(=O)O)c2ccccc21	104.2
O=C(c1c(-c2ccccc2)oc2ccc(O)cc12)N1CCCCC1	100.0
c1ccc(-c2csc(Nc3nc(NCc4ccco4)nc(N4CCCCC4)n3)n2)cc1	98.9
CCN1/C(=C/c2ccc3cc(C)ccc3[n+]2C)Sc2cc(OC)ccc21	24.5*
C[C@@]1(CO)[C@H](O)CC[C@@]2(C)[C@H]1CC[C@H]1C[C@@H]3C[C@@]12CC[C@]3(O)CO	15.4*
O=C(NC1CCS(=O)(=O)C1)/C(=C/c1ccccc1)NC(=O)c1ccccc1 (stereo unspecified)	94.4
SMILES	VACV E9 pol inh
COCCN1C(=O)/C(=C2/C(=O)N(OC)c3ccccc32)SC1=S	100.6
C=CCOC(=O)C1=C(C)Nc2[nH]c(=O)[nH]c(=O)c2C1c1ccc(O)cc1 (stereo unspecified)	100.4
COc1ncnc(OC)c1C	90.2
Cc1ccc(SCC(=O)N2CCc3ccccc32)cc1	99.9
Cc1ccc2oc(=O)c3cc(C(=O)NCCN4CCN(Cc5ccccc5)CC4)sc3c2c1	98.3
Nc1nc(N)n(-c2ccccc2)n1	98.3
O=C(CCN1C(=O)c2ccccc2Sc2ncccc21)NCc1ccccc1	95.4
O=C(O)CN1C(=O)/C(=C/c2ccccc2)SC1=S	90.0
CC(C)Oc1ccc(CNCCC(c2ccccc2)c2ccco2)cc1 (stereo unspecified)	100.9
COC(=O)[C@@H](N)CCCN=C(N)N[N+](=O)[O-]	99.7
Cc1cc(C)c(S(=O)(=O)Nc2cc3c4c(oc3c3ccccc23)CCCC4=O)cc1C	99.9
Cc1ccc(C(=O)c2cnc3cc4c(cc3c2N2CCN(C)CC2)OCO4)cc1C	85.4
Cc1cc(N(C)Cc2ccccc2)nc2cc(O)ccc12	77.1*
COC(=O)c1c2c(n3ccc(C)cc13)C(=O)c1ccccc1C2=O	95.9
COc1cc(CNC(C)(C)CO)cc(Br)c1OCc1ccc(F)cc1	100.6
COc1ccc(-c2ccc(C3C(C#N)=C(N)OC4=C3C(=O)CCC4)o2)cc1 (stereo unspecified)	93.9
CN(C)Cc1c2ccccc2cc2ccccc12	47.4*
